Measured values reported in PubChem BioAssay (EPA / NIEHS).
The source made the active and inactive calls. How the source made its calls: active means hit-call score of the fitted dose curve at least 0.9, where 1 is the maximum; inactive means score below 0.9.

Key:
[1] = read-out: Matrix Metallopeptidase 9 (MMP9), MMP9 (gene 4318); assay: BSK_KF3CT_MMP9: BioMAP Diversity Plus: KF3CT Assay for Matrix Metallopeptidase 9 (MMP9) Biomarker Activity (AID 2283074); conditions: primary human keratinocytes with fibroblasts; actives raise or lower the signal
Method in brief: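 ELISA read-out of MMP-9 at 24 h post-dosing in a co-culture of human skin keratinocytes and foreskin fibroblasts. Gain or loss of signal was fitted in both directions against DMSO.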

[2] = read-out: urokinase plasminogen activator (uPA), PLAU (gene 5328); assay: BSK_KF3CT_uPA: BioMAP Diversity Plus: KF3CT Assay for urokinase plasminogen activator (uPA) Biomarker Activity (AID 2283075); conditions: primary human keratinocytes with fibroblasts; actives raise or lower the signal
Method in brief: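 Skin co-culture (keratinocytes + foreskin fibroblasts), human primary; 24 h post-dose; uPA by ELISA; gain/loss fit vs DMSO baseline.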

CD40, CD40 (gene 958) [3] = assay: BSK_LPS_CD40: BioMAP Diversity Plus: LPS Assay for CD40 Biomarker Activity (AID 2283076); conditions: primary human HUVEC with PBMC; actives raise or lower the signal
Method in brief: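 HUVEC plus PBMC co-culture stimulated with LPS; CD40 quantified by ELISA 24 h after compound dosing. Fitting was bidirectional relative to DMSO. SRB staining of parallel cultures flagged overt cytotoxicity.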

[4] = read-out: E-selectin (Homo sapiens) (UniProt P16581); assay: BSK_LPS_Eselectin: BioMAP Diversity Plus: LPS Assay for Eselectin Biomarker Activity (AID 2283077); conditions: primary human HUVEC with PBMC; actives raise or lower the signal
Method in brief: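 Human umbilical vein endothelial cells co-cultured with PBMC under LPS stimulation; cell-surface E-selectin measured by ELISA 24 h after dosing. Change in either direction versus DMSO, with SRB total-protein staining in parallel cultures for cytotoxicity.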

[5] = read-out: Interleukin-8 (IL8), CXCL8 (gene 3576); assay: BSK_LPS_IL8: BioMAP Diversity Plus: LPS Assay for Interleukin-8 (IL8) Biomarker Activity (AID 2283078); conditions: primary human HUVEC with PBMC; actives raise or lower the signal
Method in brief: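 Human umbilical vein endothelial cells co-cultured with PBMC, LPS-stimulated, exposed to compound for 24 h. IL-8 quantified by ELISA; fitted in both directions against DMSO, with SRB total-protein staining of parallel cultures for cytotoxicity.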

[6] = BSK_LPS_SRB: Viability Assessment in the BioMAP Diversity Plus: LPS Assay (AID 2283079); conditions: primary human HUVEC with PBMC;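 further: total protein by sulforhodamine B absorbance as a cytotoxicity measure; measured one day after compound addition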
Method in brief: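 Co-culture of human umbilical vein endothelial cells and PBMC, read 24 h after dosing. Total protein by 0.1% SRB staining after 10% TCA fixation, absorbance at 560 nm; bidirectional fit against DMSO.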

[7] = read-out: Interleukin-1 alpha (IL1a), IL1A (gene 3552); assay: BSK_LPS_IL1a: BioMAP Diversity Plus: LPS Assay for Interleukin-1 alpha (IL1a) Biomarker Activity (AID 2283080); conditions: primary human HUVEC with PBMC; actives raise or lower the signal
Method in brief: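 Human umbilical vein endothelial cells co-cultured with PBMC and stimulated with LPS; IL-1a measured by ELISA 24 h after dosing. Bidirectional fitting against DMSO; cytotoxicity checked by SRB staining in parallel cultures.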

[8] = read-out: Monocyte Chemoattractant Protein-1 (MCP1), CCL2 (gene 6347); assay: BSK_LPS_MCP1: BioMAP Diversity Plus: LPS Assay for Monocyte Chemoattractant Protein-1 (MCP1) Biomarker Activity (AID 2283081); conditions: primary human HUVEC with PBMC; actives raise or lower the signal
Method in brief: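 Human umbilical vein endothelial cells co-cultured with PBMC, LPS-stimulated; secreted MCP-1 measured by ELISA 24 h after compound addition. Bidirectional curve fitting against DMSO baseline; SRB total-protein staining in parallel cultures for cytotoxicity.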

[9] = BSK_LPS_PGE2: BioMAP Diversity Plus: LPS Assay for Prostaglandin E2 (PGE2) Biomarker Activity (AID 2283082); conditions: primary human HUVEC with PBMC; actives raise or lower the signal
Method in brief: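 PGE2 release measured by ELISA in an LPS-activated co-culture of human umbilical vein endothelial cells and peripheral blood mononuclear cells, read at 24 h post-dosing. DMSO served as baseline for bidirectional curve fitting.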

[10] = read-out: Macrophage colony-stimulating factor (MCSF), CSF1 (gene 1435); assay: BSK_LPS_MCSF: BioMAP Diversity Plus: LPS Assay for Macrophage colony-stimulating factor (MCSF) Biomarker Activity (AID 2283083); conditions: primary human HUVEC with PBMC; actives raise or lower the signal
Method in brief: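 HUVEC–PBMC co-culture, M-CSF measured by ELISA 24 h after chemical dosing. Fitted in both directions relative to DMSO as negative control; overt cytotoxicity assessed by SRB total-protein staining in parallel cultures.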

[11] = read-out: Tissue Factor, F3 (gene 2152); assay: BSK_LPS_TissueFactor: BioMAP Diversity Plus: LPS Assay for Tissue Factor Biomarker Activity (AID 2283084); conditions: primary human HUVEC with PBMC; actives raise or lower the signal
Method in brief: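 Human umbilical vein endothelial cells co-cultured with PBMC were dosed with compound. Cell-surface CD142 was measured by ELISA 24 h later. Activity was fitted bidirectionally against DMSO, with SRB total-protein staining in parallel cultures for cytotoxicity.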

[12] = read-out: Tumor necrosis factor (Homo sapiens) (UniProt P01375); assay: BSK_LPS_TNFa: BioMAP Diversity Plus: LPS Assay for Tumour Necrosis Factor alpha (TNFa) Biomarker Activity (AID 2283085); conditions: primary human HUVEC with PBMC; actives raise or lower the signal
Method in brief: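 TNFa was quantified by ELISA in LPS-activated co-cultures of human endothelial cells and PBMC, 24 h post-dosing. Both increases and decreases versus DMSO were fitted.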

CD38, CD38 (gene 952) = assay: BSK_SAg_CD38: BioMAP Diversity Plus: SAg Assay for CD38 Biomarker Activity (AID 2283087); conditions: primary human HUVEC with PBMC; actives raise or lower the signal
Method in brief: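 CD38 quantified by ELISA (fluorescence) in a superantigen-activated endothelial cell–PBMC co-culture at 24 h post-dose. Activity fitted in both directions relative to DMSO; parallel SRB and Alamar Blue cytotoxicity read-outs.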

CD40, CD40 (gene 958) [13] = assay: BSK_SAg_CD40: BioMAP Diversity Plus: SAg Assay for CD40 Biomarker Activity (AID 2283088); conditions: primary human HUVEC with PBMC; actives raise or lower the signal
Method in brief: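 HUVEC plus PBMC co-culture, superantigen-activated, with CD40 read by ELISA 24 h after dosing. Curves fitted in both directions against DMSO. Overt cytotoxicity checked by parallel SRB total-protein staining.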

CD69, CD69 (gene 969) = assay: BSK_SAg_CD69: BioMAP Diversity Plus: SAg Assay for CD69 Biomarker Activity (AID 2283089); conditions: primary human HUVEC with PBMC; actives raise or lower the signal
Method in brief: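 Values derive from bidirectional fitting relative to DMSO vehicle. Cells: umbilical vein endothelium plus peripheral blood mononuclear cells, treated 24 h before fluorescent ELISA for CD69.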

[14] = read-out: Monocyte Chemoattractant Protein-1 (MCP1), CCL2 (gene 6347); assay: BSK_SAg_MCP1: BioMAP Diversity Plus: SAg Assay for Monocyte Chemoattractant Protein-1 (MCP1) Biomarker Activity (AID 2283090); conditions: primary human HUVEC with PBMC; actives raise or lower the signal
Method in brief: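 Values derive from bidirectional fitting of ELISA-measured MCP1 against DMSO controls. Readings were taken 24 h after dosing human vascular endothelial cells co-cultured with peripheral blood mononuclear cells under superantigen stimulation.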

[15] = read-out: E-selectin (Homo sapiens) (UniProt P16581); assay: BSK_SAg_Eselectin: BioMAP Diversity Plus: SAg Assay for Eselectin Biomarker Activity (AID 2283091); conditions: primary human HUVEC with PBMC; actives raise or lower the signal
Method in brief: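 Human umbilical vein endothelial cells co-cultured with peripheral blood mononuclear cells, SAg system. E-selectin is measured by ELISA 24 h after dosing and fitted bidirectionally against DMSO. Cytotoxicity is checked by SRB staining of parallel cultures.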

[16] = read-out: Monokine induced gamma interferon (MIG), CXCL9 (gene 4283); assay: BSK_SAg_MIG: BioMAP Diversity Plus: SAg Assay for Monokine induced gamma interferon (MIG) Biomarker Activity (AID 2283092); conditions: primary human HUVEC with PBMC; actives raise or lower the signal
Method in brief: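 Values reflect bidirectional fitting of ELISA-measured MIG against DMSO vehicle, taken 24 h after dosing of a co-culture of human umbilical vein endothelial cells and peripheral blood mononuclear cells.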

[17] = BSK_SAg_PBMCCytotoxicity: PBMC Cytotoxicity Assessment in the BioMAP Diversity Plus: SAg Assay (AID 2283093); conditions: primary human HUVEC with PBMC;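 further: fitted both ways against DMSO so a hit may be loss or gain of signal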
Method in brief: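 PBMC viability by Alamar Blue reduction, fluorescence read at 546/580 nm after 6 h dye exposure. Cells were dosed 1 h before SEB plus TSST-1 activation (20 ng/mL final each), then held 90 h; endothelial/PBMC human co-culture.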

[18] = read-out: Vascular cell adhesion molecule 1 (VCAM1), VCAM1 (gene 7412); assay: BSK_LPS_VCAM1: BioMAP Diversity Plus: LPS Assay for Vascular cell adhesion molecule 1 (VCAM1) Biomarker Activity (AID 2283086); conditions: primary human HUVEC with PBMC; actives raise or lower the signal
Method in brief: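 VCAM-1 quantified by ELISA in an LPS-activated co-culture of human endothelial cells and peripheral blood mononuclear cells, read 24 h post-treatment. Fitted in both directions versus DMSO; parallel SRB staining flags overt cytotoxicity.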

Measured: outcome

Sequence of E-selectin (Homo sapiens) (P16581 whole entry, looked up): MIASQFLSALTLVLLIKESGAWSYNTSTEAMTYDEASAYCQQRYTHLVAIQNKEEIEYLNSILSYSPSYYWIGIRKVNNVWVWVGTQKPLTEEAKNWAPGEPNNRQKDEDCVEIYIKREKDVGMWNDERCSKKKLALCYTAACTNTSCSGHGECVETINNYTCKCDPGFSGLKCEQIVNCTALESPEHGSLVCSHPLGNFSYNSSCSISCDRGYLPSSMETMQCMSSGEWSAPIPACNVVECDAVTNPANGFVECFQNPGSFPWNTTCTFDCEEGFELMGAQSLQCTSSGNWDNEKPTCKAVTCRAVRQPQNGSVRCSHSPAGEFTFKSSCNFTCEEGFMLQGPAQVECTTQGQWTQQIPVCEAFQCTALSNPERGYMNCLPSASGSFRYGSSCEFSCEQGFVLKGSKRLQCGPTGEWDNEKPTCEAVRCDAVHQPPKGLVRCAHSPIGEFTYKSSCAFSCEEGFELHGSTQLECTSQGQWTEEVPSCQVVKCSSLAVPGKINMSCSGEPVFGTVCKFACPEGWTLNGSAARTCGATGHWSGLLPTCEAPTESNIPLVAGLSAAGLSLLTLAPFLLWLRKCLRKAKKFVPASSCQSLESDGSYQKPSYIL
Sequence of Tumor necrosis factor (Homo sapiens) (P01375 whole entry, looked up): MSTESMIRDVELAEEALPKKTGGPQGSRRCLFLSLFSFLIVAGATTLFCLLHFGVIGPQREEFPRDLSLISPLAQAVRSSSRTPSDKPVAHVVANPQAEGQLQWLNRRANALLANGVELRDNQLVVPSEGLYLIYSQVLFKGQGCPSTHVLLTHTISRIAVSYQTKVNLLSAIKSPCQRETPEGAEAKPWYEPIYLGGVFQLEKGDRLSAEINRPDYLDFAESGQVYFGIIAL

O=[N+]([O-])c1ccc(O)c([N+](=O)[O-])c1
inactive: [1] | [2] | CD40, CD40 (gene 958) [3] | [4] | [5] | [6] | [7] | [8] | [9] | [10] | [11] | [12] | CD38, CD38 (gene 952) | CD40, CD40 (gene 958) [13] | CD69, CD69 (gene 969) | [14] | [15] | [16] | [17]

O=Cc1cccc(Oc2ccccc2)c1
inactive: [1] | [2] | CD40, CD40 (gene 958) [3] | [4] | [5] | [6] | [7] | [8] | [9] | [10] | [11] | [12] | [18] | CD38, CD38 (gene 952) | CD40, CD40 (gene 958) [13] | CD69, CD69 (gene 969) | [14] | [15] | [16] | [17]

Oc1ccc(-c2ccccc2)cc1
inactive: [1] | [2] | CD40, CD40 (gene 958) [3] | [4] | [5] | [6] | [7] | [8] | [9] | [10] | [11] | [12] | CD38, CD38 (gene 952) | CD40, CD40 (gene 958) [13] | CD69, CD69 (gene 969) | [14] | [15] | [16] | [17]
